TDP1 inh = TDP1 (human) enzyme inhibition. recombinant TDP1, AlphaScreen DNA substrate cleavage. Potency, µM (series often up to 130 µM), actives largely listed as inhibitors. AID 485290. 350,000 tested, 0.28% active; further: nearly all actives have a fitted effect of over 40% in size
Target sequence (Q9NUW8 whole entry, looked up): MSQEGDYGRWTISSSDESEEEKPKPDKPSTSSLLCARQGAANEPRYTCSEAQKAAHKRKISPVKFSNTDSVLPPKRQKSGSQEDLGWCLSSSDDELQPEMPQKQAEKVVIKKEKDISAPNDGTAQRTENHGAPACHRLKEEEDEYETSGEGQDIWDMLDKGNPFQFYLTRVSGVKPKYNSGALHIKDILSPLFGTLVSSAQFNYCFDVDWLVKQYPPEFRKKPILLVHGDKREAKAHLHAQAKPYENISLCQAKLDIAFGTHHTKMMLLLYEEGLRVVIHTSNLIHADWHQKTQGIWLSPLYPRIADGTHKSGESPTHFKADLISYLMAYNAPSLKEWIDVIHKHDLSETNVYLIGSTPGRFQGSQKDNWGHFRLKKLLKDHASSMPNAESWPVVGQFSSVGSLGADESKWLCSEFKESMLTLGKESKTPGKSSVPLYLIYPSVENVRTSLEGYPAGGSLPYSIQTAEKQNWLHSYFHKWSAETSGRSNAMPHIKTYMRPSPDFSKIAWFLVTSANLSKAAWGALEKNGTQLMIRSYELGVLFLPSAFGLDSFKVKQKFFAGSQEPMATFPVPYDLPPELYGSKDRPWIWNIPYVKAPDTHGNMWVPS
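E. coli-derived human Tdp1, 1 nM final. Cpd preinc 15 min RT; substrate 15 nM final, 5 min RT; AS bead mix 10 ug/ml final, 10 min RT. Signal loss = tyrosine-FITC cleavage. No-enzyme wells = max signal.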
DT40 TDP1 no CPT = qHTS for Inhibitors of human tyrosyl-DNA phosphodiesterase 1 (TDP1): qHTS in cells in absence of CPT | Potency, µM (highest dose often 46.2 µM), actives largely listed as inhibitors | DT40 Tdp1-/- hTDP1 cells, no CPT, ATP luminescence, 48 h | 420,000 tested, 15% active; further: nearly all actives have a fitted effect of over 55% in size
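Luminescent ATP content (CellTiter-Glo) served as the growth readout. Knockout chicken DT40 cells expressing human TDP1 were exposed to compounds without camptothecin for a minimum 48 hr at 37 °C.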
TDP1 cell CPT = DT40-hTDP1 cell growth loss with CPT; chicken DT40 Tdp1-/-;hTDP1 cells + 20 nM CPT, ATP luminescence, 48 h; AID 686979; Potency, µM (top dose mostly 46.2 µM), usual class: inhibitors; 420,000 tested, 12% active; further: nearly all actives have a fitted effect of over 55% in size
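Chicken DT40 Tdp1-/- cells complemented with human TDP1, 400 cells/well, exposed to compounds plus 20 nM camptothecin for at least 48 h at 37 C; viability read as ATP content by CellTiter-Glo luminescence.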
HepG2 viability = HepG2 cytotoxicity, counter-screen for TGF-b inhibitors; HepG2 CAGA-GFP viability, ATP luminescence, 18 h; 410,000 tested, 0.76% active; AID 588856; Potency, µM (doses to about 46.1 µM), actives largely listed as cytotoxic
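CellTiter-Glo luminescence gave cytotoxicity after 18 hours at 37 degrees C. The cells were HepG2 CAGA-GFP in 1% FBS DMEM, stimulated with 500 pg/mL TGF-beta after compound addition. %Activity was normalised to no-cell wells (complete cell-killing) and DMSO (no toxicity), and curves were fitted and classified.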
TGFb SMAD3 inh = inhibitors of TGF-b signaling; Potency, µM (doses to about 46.1 µM), hits mostly inhibitors; 410,000 tested, 1.2% active; HepG2 CAGA-GFP TGF-b/SMAD3 reporter, GFP fluorescence, 18 h; TGF-beta stimulated, 500 pg/mL final; further: nearly all actives have a fitted effect of over 65% in size
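HEPG2 CAGA-GFP, 1000 cells/well; 2 h settle, 37 C; cpd via pin tool; TGF-b 500 pg/mL final; 18 h, 37 C; GFP imaging ex488/em500-530; %Activity normalised to -TGF-b and +DMSO controls; CRC fit, curve class.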
IL1B secr inh = blocks inflammasome-driven IL-1 beta release | AID 743279 | 360,000 tested, 4.7% active | THP-1 LPS/ATP IL-1B secretion, AlphaLISA, 16 h; hits give low values | activity change, % at 57.5 µM; in the data active means activity change below about -50%; inconclusive means mostly about -30% to -49%
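THP-1 cells pretreated 1 hr with compounds (up to 57.5 uM final), then stimulated with LPS (250 ng/mL final) plus ATP (1.25 mM final); secreted IL-1B measured by AlphaLISA after 16 hr, decreased signal indicating inhibition.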
Hits are given with their value; 0 = inactive; ? = inconclusive; - = not tested or not shown; [ ] = remark or other dose. A selection: hits, their analogues and other compounds. The true share with any hit is near 18%. Unless noted, the call rests on the fitted dose curve; in most records, active means well fitted curve in the direction sought with a large enough effect; inconclusive means small, poorly fitted or top-dose-only effect, or another doubt; inactive means no such curve, though single readings can be large; an effect the other way counts as inactive or inconclusive.

SMILES	TDP1 inh	DT40 TDP1 no CPT	TDP1 cell CPT	HepG2 viability	TGFb SMAD3 inh	IL1B secr inh
CN(Cc1ccccc1)C(=O)[C@@H]1CCCN1C(=O)[C@@H]1CCCN1C(=O)c1cccc2ccccc12	-	18.4µM	?	-	-	0
CCN(C(=O)CSc1nnc(Cn2nnc3ccccc32)o1)c1nc(C)cs1	0	?	?	0	0	0
COc1ccc(CC(=O)NCc2nnc(SCC(=O)Nc3ccc(OC)cc3)n2C)cc1	0	0	0	0	0	0
Cc1ccccc1CC1(CO)CCCN(Cc2nc(-c3cccs3)oc2C)C1 (stereo not given)	0	21µM	?	0	?	0
O=C(CCS(=O)(=O)c1nc(-c2ccc3c(c2)OCO3)cc(C(F)(F)F)n1)Nc1ccc(F)cc1F	0	21µM	?	0	18µM	-
CCCSc1nnc(NC(=O)CCc2ccccc2)s1	0	0	0	0	0	0
CCOC(=O)COc1c(OC)cc(Cl)cc1C1NC(=O)NC(C)=C1C(C)=O (stereo not given)	0	0	0	0	0	0
CC(C)c1ccc(C2Sc3ccccc3NC3=C2C(=O)c2ccccc23)cc1 (stereo not given)	-	16µM	16µM	0	-	-
Cn1c(-c2nc(-c3ccccc3)cs2)nc2ccccc21	0	?	0	-	-	-
CCCCCCSc1nsc(NC(=O)CCC)n1	0	?	0	0	?	0
CC(=O)c1ccc(S(=O)(=O)N2CCNC(=O)C2)cc1	0	0	0	0	0	0
O=C(CSc1nnc(Cn2nnc3ccccc32)o1)N(Cc1ccc(Cl)cc1)c1ccccc1	0	7.31µM	7.31µM	0	0	-51.8
CN(C)c1ccc(C=O)cc1	-	0	0	0	0	-
O=C(Nc1cc(S(=O)(=O)Nc2ccc(Cl)cc2)ccc1O)c1ccc(S(=O)(=O)N2CCCCCC2)cc1	0	20.6µM	?	0	?	0
CN1CCN(c2ccc(NC(=S)NC(=O)c3cccc4c(Br)cccc34)cc2)CC1	0	18µM	21µM	0	0	0
CC(=O)c1ccc(NC(=O)c2cc3sccc3n2Cc2ccc(Cl)cc2)cc1	0	16µM	16µM	0	?	-
Cc1ccc(Cl)cc1N1CCN(C(=O)COc2ccc3c(c2)CCC3)CC1	0	21µM	0	0	?	-72
CCOC(=O)C1CCCN(c2c(C(=O)c3ccccc3)cnc3ccccc23)C1 (stereo not given)	0	0	0	0	0	0
CCCCN(C(=O)C1CCCC1)c1c(N)n(CC(C)C)c(=O)[nH]c1=O	0	0	0	0	0	0
CCc1ccc(NC(=O)Cn2c(=O)n(CCC(=O)NCCc3ccc(OC)c(OC)c3)c(=O)c3ccccc32)cc1	0	0	0	0	0	-
C=CCNC(=O)c1c[nH]c2ccc(S(=O)(=O)N(C)c3ccc(OCC)cc3)cc2c1=O	-	21µM	21µM	0	0	0
Cc1cc(C)n(CC(C)NCc2cn[nH]c2-c2cccc3ccccc23)n1 (stereo not given)	0	18µM	?	0	0	0
CN(C(=O)COC(=O)c1ccc2ccccc2n1)C1CCCCC1	0	0	0	0	0	0
CCC(Oc1ccc(Br)cc1)C(=O)N1CCN(c2ncccn2)CC1 (stereo not given)	0	0	0	0	0	0
CC(C)c1ccc(OCC(=O)Nc2cc(-c3ccccc3)no2)cc1	0	0	0	0	0	-
SMILES	TDP1 inh	DT40 TDP1 no CPT	TDP1 cell CPT	HepG2 viability	TGFb SMAD3 inh	IL1B secr inh
CCOC(=O)/C=C1\CN(Cc2cc(OC)c(OC)c(OC)c2)S(=O)(=O)c2ccccc21	-	6.5µM	10µM	0	0	0
O=C(OCC(=O)N1CCN(C(=O)c2ccco2)CC1)c1cc(-c2ccc(F)cc2)nc2ccccc12	0	0	0	0	0	-51
CN(CCOc1ccccc1)C(=O)c1ccc(OC2CCN(C(=O)C3CC3)CC2)cc1	0	18µM	?	0	0	0
CCn1c(NCc2cc(OC)c(OC)c(OC)c2)nc2ccccc21	0	0	?	0	0	0
Fc1ccccc1-n1ncc2c1ncn1nc(COc3ccc(Cl)cc3)nc21	0	0	?	0	-	-
COc1ccc(-c2sc3cc4c(cc3c2C#CC2(O)CCCCC2)OCO4)cc1	0	21µM	18µM	0	0	0
COc1ccc2cc(C(N)=O)/c(=N/NC(=O)c3ccco3)oc2c1	0	?	?	0	0	0
CNC(=O)COC(=O)c1cc(-c2ccco2)nc2ccccc12	-	?	14.6µM	0	0	0
O=C(CNC(=S)NC(=O)c1ccc(Br)o1)c1ccccc1	0	?	16µM	0	0	0
O=C(Nc1ccc2c(c1)OCO2)c1ccc(NC2CC2)c([N+](=O)[O-])c1	0	20.6µM	20.6µM	0	0	0
COc1ccc(C(C)=O)cc1Cn1c(C)c(C(=O)NCc2ccc3c(c2)OCO3)sc1=O	-	?	?	0	0	0
Cc1ccn2c(Nc3ccccc3C)c(-c3ccncc3)nc2c1	0[12.3 µM]	15µM	16µM	0	?	-89
O=C(CCc1ccc(S(=O)(=O)N2CCCCC2)cc1)c1nnc(-c2ccccc2)o1	0	?	0	0	0	0
OCCO[C@@H]1[C@@H](O)[C@H](O)[C@@H](CO)O[C@@H]1O	-	0	0	-	-	-
CC(C)Oc1ccc(S(=O)(=O)N2CCOCC2)cc1NC(=O)C1=COCCO1	0	?	0	0	0	0
COc1ccc(OC)c(Nc2nc(N)nc(CCl)n2)c1	-	18.4µM	11.6µM	0	0	-101.9
COc1ccc(N2CC(O)(c3ccc(OC(F)F)cc3)[N+]3=C2CCCC3)cc1 (stereo not given)	0	?	16µM	0	0	-54
Cc1ccc(Cl)cc1-n1c(SCC(=O)NCCC2=CCCCC2)nc2n[nH]c(C)c2c1=N	0	0	?	0	?	0

Source: PubChem BioAssay
